Reference: PubChem BioAssay AID651821 (The Scripps Research Institute Molecular Screening Center, 2012)
Screen size: about 370,000 compounds; about 4,700 (1.3%) were called active.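 How the source made its calls: active means inhibition above the plate cutoff, the mean of all test compounds on that plate plus 3 SD (cut at about 35% in these data); inactive means the rest.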 The entries come from a sample that favours actives as a whole.

Experiment: small molecules binding CAG repeat RNA – biochemical, fluorescence, primary screen (AID 651821);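 further: 0% = DMSO alone and 100% = 100 µM mitoxantrone as full dye displacement; higher means more dye released from RNA so lower well fluorescence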
Conditions: r(CAG) RNA repeat, TO-PRO-1 dye displacement fluorescence; at 3 µM; active compounds read high

| Compound | inhibition |
| --- | --- |
| Cn1c(SCc2nc3ccccc3s2)nnc1-c1ccc2c(c1)OCO2 | -0.18% (inactive) |
| O=S(=O)(c1cccs1)N1CCCc2nc(-c3ccc(Br)cc3)ccc21 | 4.14% (inactive) |
| CCOc1ccc(OCCSc2nc3ccccc3n2CC(=O)O)cc1 | 7.86% (inactive) |
| CCCCC(=O)Nc1nnc(S(=O)(=O)N(C)Cc2ccco2)s1 | 5.48% (inactive) |
| COC(=O)[C@H](C(C)C)N(CCCc1cn(Cc2ccccc2)nn1)S(=O)(=O)c1ccc(F)cc1Br | 2.97% (inactive) |
| Cc1c(NC(=O)c2cc(-c3ccc(Cl)s3)nc3ccccc23)c(=O)n(-c2ccccc2)n1C | 7.65% (inactive) |
| COC(=O)C(C)Oc1ccc2c(-c3cccc([N+](=O)[O-])c3)cc(=O)oc2c1 (stereo not drawn) | 1.44% (inactive) |
| CN(C)c1ccc(NC(=O)NC2CCCCN(Cc3ccc(Cl)cc3)C2=O)cc1 (stereo not drawn) | 5.29% (inactive) |
| O=C(CCCCCN1C(=O)C2C3C=CC(C3)C2C1=O)Nc1ccccn1 (stereo not drawn) | 1.49% (inactive) |
| Cc1ccc(C(=O)Nc2c(C#N)c(C)c(C)n2Cc2ccccc2)cc1 | 0.41% (inactive) |
| COc1ccc(CNC(=O)CCC(=O)Nc2nnc(C(C)C)s2)cc1 | -3.44% (inactive) |
| COc1cc(C(=O)NCC(c2ccco2)N2CCCC2)ccc1OCc1ccccc1 (stereo not drawn) | 3.03% (inactive) |
| Cc1ccc(S(=O)(=O)NNC(=O)/C=C/c2cccc(F)c2)cc1 | 3.74% (inactive) |
| COc1ccccc1-c1ccc([C@@H]2C[C@H]3[C@H](CON3C)CN2S(=O)(=O)c2cc(Cl)cc(Cl)c2)cc1 | 5.7% (inactive) |
| Cc1ccc(S(=O)(=O)N2[C@@H](c3ccccc3F)C(C(=O)O)=CC[C@H]2c2ccc(Cl)cc2)cc1 | 60.2% (active) |
| O=C(NCCc1c[nH]c2ccccc12)OCc1cn(-c2c(F)cccc2F)nn1 | 0.36% (inactive) |
| COc1ccc(CNC(=O)COC(=O)C2=Cc3ccccc3OC2)cc1 | 78.9% (active) |
| CCOC(=O)CNC(=O)N(C)[C@H]1C[C@H]2c3[nH]c4c(-c5ccc6c(c5)OCO6)cccc4c3CCN2C(=O)[C@H]1[C@H](C)O | 9.34% (inactive) |
| O=c1oc(-c2ccccc2NS(=O)(=O)c2ccc(Cl)cc2)nc2ccccc12 | 39.1% (active) |
| COC(=O)C(Cc1c[nH]c2ccccc12)NC(=O)CCNC(=O)c1ccco1 (stereo not drawn) | 2% (inactive) |
| COc1ccc(-c2csc3ncnc(Oc4ccc5c(C)cc(=O)oc5c4)c23)cc1 | 0.56% (inactive) |
| O=S(=O)(NCCc1ccc(Cl)cc1)c1cccs1 | -4.34% (inactive) |

| Compound | inhibition |
| --- | --- |
| O=C(c1cccc(C(F)(F)F)c1)N1CC[C@H]2[C@H](CCCN2Cc2cc(F)cc(F)c2)C1 | -2.78% (inactive) |
| COC(=O)Cc1nnn2c1[C@H](C)[C@H](c1ccccc1Br)OCC2 | 2.7% (inactive) |
| Cc1ccc(C)c2c1cc(C)c1nnc(SCC(=O)Nc3cccc(C(=O)O)c3)n12 | 2.06% (inactive) |
| COc1ccccc1CCn1cnc(-c2ccccc2)c1C(C)C | -1.16% (inactive) |
| O=C(CSc1nnc(SCc2ccc(Cl)cc2)s1)N/N=C/c1ccccc1Cl | 5.04% (inactive) |
| COc1ccc(C(=O)Nc2cccc(/C=C(/CCC(=O)O)c3nc4ccccc4s3)c2)cc1 | 71.7% (active) |
| Nc1nc2c(ncn2[C@@H]2O[C@H](C(=O)N[C@@H](Cc3ccccc3)C(=O)NCc3ccccc3)[C@@H](O)[C@H]2O)c(=O)[nH]1 | 3.57% (inactive) |
| COC(=O)[C@@]12CCCCC=C1N(CCc1ccc(Cl)cc1)C(=O)[C@H]2CC(=O)NCc1ccc(OC)c(OC)c1 | 8.28% (inactive) |
| O=C1CCCCC1C(=O)c1ccccc1 (stereo not drawn) | -0.64% (inactive) |
| CCCCOCCCNC(=O)C[C@H]1C[C@@]2(C(=O)OC)C(=C[C@H](COCc3ccccc3)O[C@@H]2C)N(Cc2cccc3ccccc23)C1=O | 4.81% (inactive) |
| CC(=O)Nc1nc2ncccn2c1-c1ccc(C(F)(F)F)cc1 | 0.83% (inactive) |
| O=C(NCc1cccs1)C1CCCN(S(=O)(=O)c2ccc([N+](=O)[O-])cc2)C1 (stereo not drawn) | 1.56% (inactive) |
| CC(=NNC(N)=O)c1ccc(Cl)c(-n2cccc2)c1 | 1.94% (inactive) |
| O=C(CSCc1ccc([N+](=O)[O-])cc1)Nc1cccc(C(=O)Nc2ccccc2C(=O)O)c1 | 67.2% (active) |
| O=C(COc1ccccc1Cl)Nn1cnnc1 | 2.37% (inactive) |
| CC(Oc1ccc2ccccc2c1)C(=O)NNC(=S)NC(=O)c1ccco1 (stereo not drawn) | 48.2% (active) |
| CCOC(=O)[C@]12CCCC=C1N(Cc1ccc(OC)cc1)C(=O)[C@@H]2CC(=O)NCc1cccs1 | 1.72% (inactive) |
| N#Cc1c(NC(=O)C2CC(Cl)=CCC2C(=O)O)sc2c1CCCCC2 (stereo not drawn) | 42.8% (active) |
| Cc1ccc(OCCC(=O)Nc2ccc(S(=O)(=O)Nc3nccs3)cc2)cc1 | 36.9% (active) |
| CCc1nnc(NS(=O)(=O)c2ccc(NC(=S)NC(=O)/C=C/c3cccs3)cc2)s1 | 83.9% (active) |
| COc1ccc(Cn2c(O)c(/C=C3/C=CC=N3)c(=O)[nH]c2=O)cc1 | 4.64% (inactive) |
